Results on seven molecules are retold here after PubChem BioAssay.

The target in assay [1] is 6-phosphogluconate dehydrogenase, decarboxylating (Homo sapiens) (UniProt P52209). The assay can be described thus: inhibition of human phosphogluconate dehydrogenase – biochemical, recombinant enzyme, NADPH absorbance, primary screen (AID 1159550;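 active means at least 20% inhibition of 6-phosphogluconate dehydrogenase activity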). Conditions: recombinant 6PGD, NADPH absorbance 341 nm; at 10 µM; stronger effect = higher value.
6-phosphogluconate dehydrogenase, decarboxylating (Homo sapiens), sequence (P52209 whole entry, looked up): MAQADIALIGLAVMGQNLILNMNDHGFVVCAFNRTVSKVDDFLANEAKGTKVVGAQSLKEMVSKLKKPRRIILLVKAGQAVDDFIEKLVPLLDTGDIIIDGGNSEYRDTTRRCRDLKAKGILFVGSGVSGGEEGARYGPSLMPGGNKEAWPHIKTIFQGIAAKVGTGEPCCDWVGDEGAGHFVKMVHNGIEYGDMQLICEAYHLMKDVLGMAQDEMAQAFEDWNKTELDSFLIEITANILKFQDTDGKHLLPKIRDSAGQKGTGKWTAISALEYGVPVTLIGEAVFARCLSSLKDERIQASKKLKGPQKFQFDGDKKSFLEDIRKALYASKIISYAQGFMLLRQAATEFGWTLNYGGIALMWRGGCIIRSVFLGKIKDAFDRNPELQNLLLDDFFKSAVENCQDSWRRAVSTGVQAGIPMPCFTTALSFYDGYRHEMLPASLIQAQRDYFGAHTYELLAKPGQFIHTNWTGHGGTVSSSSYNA
Assay [2] is described as follows: viability loss with induced miR-34 in A549 – imaging, A549 dox-inducible miR-34, nuclei and caspase counts, primary screen (AID 1347080;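 active means compounds whose cell count with miR-34 switched on is under 0.7 times the count with it off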). Conditions: A549 miR-34 inducible, Hoechst nuclei count, 48 h.
A short description of assay [3]: blockers of MitoPT in mitochondria (AID 1580). As to conditions: isolated mitochondria, permeability transition inhibition.
Assay [4] can be described thus: blockers of polyQ-driven CASP3 activation – cell-based (AID 1583). As to conditions: polyglutamine-induced caspase-3 activation, cell assay; stronger effect = higher value;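 tested at 10 µM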.
Assay [5] in a line: blockers of biotin-polyQ monomer incorporation into aggregates – biochemical, solid-phase synthetic aggregates, QA3 (AID 1585). Conditions: polyQ aggregate elongation; EC50: measured here: elongation inhibition potency; inhibition: at 100 µM, stronger effect = higher value.
Assay [6] in a line: turbidity assay for polyglutamine aggregation inhibitors, qthio, 25 µM (AID 1588). As to conditions: at 25 µM, stronger effect = lower value.
Assay [7] in a line: yeast 75Q aggregation reduction – 75Q-TubU reporter (AID 1593). Conditions: Yeast 75Q polyglutamine aggregation reporter.
Assay [8] is described as follows: restoration of touch response, mutant HTT neurons – whole organism, C. elegans mechanosensory neurons, N-terminal huntingtin (AID 1599). As to conditions: C. elegans polyQ-huntingtin mechanosensory neurons, stronger effect = higher value.
Assay [9] can be described thus: blockers of cytochrome c efflux from mitochondria – biochemical, purified mitochondria (AID 1603).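 Further: mouse liver mitochondria challenged with calcium chloride; signal normalized to the plate average as 100%.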 Conditions: stronger effect = lower value.
The nature of assay [10]: polyglutamine aggregate formation blockers (AID 1604). As to conditions: polyglutamine-induced protein aggregation inhibition assay; stronger effect = higher value; tested at 2.5 µM.
Assay [11] can be described thus: glutamate transport activators, MN-1 cells, MN-1 cell line (AID 1612).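 Further: tested at 1 µM final; 0% = mean of DMSO vehicle wells on each plate; positive means more glutamate uptake than control and negative means less.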 As to conditions: MN-1 motor neuron cells, stronger effect = higher value.
Assay [12] is described as follows: 75Q-TubH aggregate inhibition, S. cerevisiae, yeast (AID 1616). Conditions: S. cerevisiae 75Q-TubH polyglutamine aggregation suppression; stronger effect = higher value.
Assay [13] can be described thus: compounds altering viability of human ES cells (AID 493140).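 Further: cells exposed to compounds for four days before counting.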 Conditions: human embryonic stem cell survival screen; stronger effect = higher value.
The nature of assay [14]: P. berghei load reduction in hepatocytes – cell-based, HepG2, luciferase luminescence, HepG2 viability, primary screen (AID 624349; in the data active means parasite load remaining mostly below about 12%, no sharp cut-off; inactive means mostly above about 10%;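 further: 100% = mean of DMSO negative control wells on the same plate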). Conditions: P. berghei liver stage in HepG2, luciferase luminescence, concentration not given here; parasite load remaining: stronger effect = lower value; viability: measured here: HepG2 viability without parasites.
Assay [15] relates to Aerobactin synthetase IucA (Klebsiella pneumoniae hvKP1). The assay can be described thus: IucA enzyme inhibition, primary screen, biochemical, Spectrum library (AID 1346200).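 Further: 100% = wells without compound and 0% = wells lacking enzyme.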 As to conditions: malachite green pyrophosphate, A620, at 8 µM, stronger effect = lower value.
Assay [16] concerns the target NAD(+) hydrolase SARM1 (Homo sapiens) (UniProt Q6SZW1). Put plainly: blocking NAD cleavage by SARM1 SAM-TIR – cell lysate, NAD-Glo luminescence (AID 1508614;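 active means compound whose remaining NAD level is above about 45 nM, limit read from the data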). Conditions: SAM-TIR HEK293T lysate NADase, at 1 µM, stronger effect = higher value.
The target of assay [17] is Mitogen-activated protein kinase 7 (Homo sapiens) (UniProt Q13164). The assay can be described thus: Gal4-ERK5 driven luciferase induction – cell-based, HTS, primary screen (AID 1508626;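 active means luciferase signal above three times the same-plate solvent-only control wells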;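 further: luciferase driven by Gal4-ERK5 fusion binding five Gal4 sites before minimal TATA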). As to conditions: HeLa Gal4-ERK5 transactivation, 18 h, at 5 µM, stronger effect = higher value.
Mitogen-activated protein kinase 7 (Homo sapiens), sequence (Q13164 whole entry, looked up, the tested form may be a part): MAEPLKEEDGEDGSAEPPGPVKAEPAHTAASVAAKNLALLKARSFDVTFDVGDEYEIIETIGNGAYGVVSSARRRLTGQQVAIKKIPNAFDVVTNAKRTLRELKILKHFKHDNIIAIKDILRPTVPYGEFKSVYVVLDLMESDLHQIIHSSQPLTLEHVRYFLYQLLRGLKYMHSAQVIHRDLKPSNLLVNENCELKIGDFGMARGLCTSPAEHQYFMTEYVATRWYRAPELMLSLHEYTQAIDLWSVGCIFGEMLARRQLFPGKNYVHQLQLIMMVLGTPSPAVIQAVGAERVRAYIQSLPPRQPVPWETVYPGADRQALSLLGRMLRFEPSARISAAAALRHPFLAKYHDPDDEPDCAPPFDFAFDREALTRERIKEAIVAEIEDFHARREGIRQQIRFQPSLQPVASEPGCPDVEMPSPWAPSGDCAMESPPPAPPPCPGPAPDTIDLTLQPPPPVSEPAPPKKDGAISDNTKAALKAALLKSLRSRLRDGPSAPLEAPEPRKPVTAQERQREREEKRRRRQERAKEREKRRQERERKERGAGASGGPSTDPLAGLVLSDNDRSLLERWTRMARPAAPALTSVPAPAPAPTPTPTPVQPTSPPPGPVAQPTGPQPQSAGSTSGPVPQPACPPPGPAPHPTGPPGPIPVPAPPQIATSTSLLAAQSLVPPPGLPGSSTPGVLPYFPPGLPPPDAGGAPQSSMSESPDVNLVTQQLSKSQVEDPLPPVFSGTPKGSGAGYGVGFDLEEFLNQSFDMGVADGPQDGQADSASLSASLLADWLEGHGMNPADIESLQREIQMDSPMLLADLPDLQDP
Assay [18] is described as follows: rescue of PC12 cells from polyQ htt toxicity – LDH release (AID 1610). Conditions: PC12 mutant huntingtin toxicity, final LDH at 4 uM, stronger effect = lower value. In general terms: LDH leaks from cells whose membrane has failed.
Assay [19] is described as follows: signal quenchers or enhancers, Cy5 substrate/SSB – biochemical, NIH Clinical Collection, E. coli SSB, artefact control for HCV NS3 helicase inhibitor project (AID 743268). Conditions: Cy5-oligo bound E. coli SSB, fluorescence interference.
Assay [20] has as its system Hepatitis C virus NS3 helicase. The assay can be described thus: blockers of NS3h binding to DNA – biochemical, fluorescence polarization, NIH Clinical Collection, primary screen (AID 743270). As to conditions: NS3 helicase binding to Cy5-dT15 DNA, stronger effect = higher value, concentration not given here. On the technique in general: Fluorescence polarisation rises when a labelled molecule tumbles more slowly, as on binding a larger partner.

Assay [21] concerns the target Single-stranded DNA-binding protein (Escherichia coli (strain K12)) (UniProt P0AGE0). Put plainly: SSB-ssDNA binding inhibitors – biochemical, fluorescence polarization, NIH Clinical Collection, counter-screen for HCV NS3 helicase inhibitor project (AID 743271; in the data active means inhibition above about 28%). As to conditions: E. coli SSB-DNA binding, stronger effect = higher value, concentration not given here.
Assay [22] can be described thus: compounds distorting NS3 helicase fluorescence signal – biochemical, NIH Clinical Collection, artefact control for HCV NS3 helicase inhibitor project (AID 743272).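 Further: HCV NS3 helicase with a Cy5 labelled single stranded DNA probe.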 Conditions: fluorescence interference counterscreen, HCV NS3 helicase assay; stronger effect = lower value.
Assay [23] is described as follows: viability loss in pontine glioma line – cell-based, SU-DIPG-XIII, MIPE4.0, CellTiter-Glo, qHTS, dose response (AID 1347061; cut-off not given, nearly all actives have AC50 up to about 37 µM;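 further: cells exposed to compound for 48 hours before readout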). As to conditions: CellTiter-Glo ATP luminescence.
Assay [24] in a line: viability loss in pontine glioma line – cell-based, JHH-DIPG-1, MIPE4.0, CellTiter-Glo, qHTS, dose response (AID 1347062; cut-off not given, nearly all actives have AC50 up to about 27 µM). As to conditions: JHH-DIPG-1 viability, CellTiter-Glo ATP luminescence.
Assay [25] is described as follows: viability loss in pontine glioma line – cell-based, SU-DIPG-IV, MIPE4.0, CellTiter-Glo, qHTS, dose response (AID 1347063; cut-off not given, nearly all actives have AC50 up to about 30 µM;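 further: compound exposure lasted 48 hours before the viability readout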). Conditions: CellTiter-Glo ATP luminescence. (In general: In ATP-based viability assays light output follows the ATP content of the culture.)
Assay [26] can be described thus: growth inhibition of DIPG cells – cell-based, MIPE4.0 library, CellTiter-Glo luminescence, qHTS (AID 1347066; cut-off not given, nearly all actives have AC50 up to about 30 µM;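 further: cells exposed to compound for 48 hours before readout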). As to conditions: SU-DIPG-VI viability, CellTiter-Glo ATP luminescence.
In assay [27] the target is ATP-dependent translocase ABCB1 (Homo sapiens) (UniProt P08183). Put plainly: P-glycoprotein substrate transport blockade – cell-based (AID 377; in the data active means fluorescence slope change above about 50%). Conditions: MDR1-expressing cells, fluorescent substrate accumulation slope; stronger effect = higher value; concentration not given here.
ATP-dependent translocase ABCB1 (Homo sapiens), sequence (P08183 whole entry, looked up): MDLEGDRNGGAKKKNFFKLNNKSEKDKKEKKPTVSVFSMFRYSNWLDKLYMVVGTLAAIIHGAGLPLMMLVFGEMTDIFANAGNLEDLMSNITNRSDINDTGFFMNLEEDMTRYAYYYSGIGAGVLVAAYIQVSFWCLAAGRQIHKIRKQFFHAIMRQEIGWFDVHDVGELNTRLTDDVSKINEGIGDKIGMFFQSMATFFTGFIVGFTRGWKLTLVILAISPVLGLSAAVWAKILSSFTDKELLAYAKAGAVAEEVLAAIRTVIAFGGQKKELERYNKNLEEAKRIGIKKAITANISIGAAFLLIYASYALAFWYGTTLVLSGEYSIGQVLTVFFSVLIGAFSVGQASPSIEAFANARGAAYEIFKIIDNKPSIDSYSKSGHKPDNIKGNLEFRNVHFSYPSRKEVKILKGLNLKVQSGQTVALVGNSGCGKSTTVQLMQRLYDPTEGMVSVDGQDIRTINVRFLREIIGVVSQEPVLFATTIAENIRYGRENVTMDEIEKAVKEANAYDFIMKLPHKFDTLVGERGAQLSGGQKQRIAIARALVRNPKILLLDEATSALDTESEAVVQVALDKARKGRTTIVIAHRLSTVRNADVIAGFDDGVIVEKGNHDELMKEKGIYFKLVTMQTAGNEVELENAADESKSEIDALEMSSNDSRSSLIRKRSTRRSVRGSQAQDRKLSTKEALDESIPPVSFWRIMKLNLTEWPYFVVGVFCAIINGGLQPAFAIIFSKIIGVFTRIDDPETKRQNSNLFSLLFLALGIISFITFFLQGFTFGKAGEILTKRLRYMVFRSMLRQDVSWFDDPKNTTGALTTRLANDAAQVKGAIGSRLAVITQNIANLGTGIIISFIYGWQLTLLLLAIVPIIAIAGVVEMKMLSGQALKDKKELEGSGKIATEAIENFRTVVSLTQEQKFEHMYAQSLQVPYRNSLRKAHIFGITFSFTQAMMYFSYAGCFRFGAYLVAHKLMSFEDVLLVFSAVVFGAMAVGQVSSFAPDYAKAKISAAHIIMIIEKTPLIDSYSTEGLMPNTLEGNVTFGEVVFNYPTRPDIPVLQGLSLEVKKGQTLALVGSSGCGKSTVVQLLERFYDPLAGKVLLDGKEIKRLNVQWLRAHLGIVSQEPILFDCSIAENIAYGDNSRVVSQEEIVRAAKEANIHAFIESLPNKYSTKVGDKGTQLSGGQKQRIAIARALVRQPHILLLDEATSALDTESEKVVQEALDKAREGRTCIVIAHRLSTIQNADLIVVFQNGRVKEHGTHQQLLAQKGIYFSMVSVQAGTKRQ
The nature of assay [28]: MELAS cybrid and Rieske KO viability enhancers – cell-based, MELAS cybrids, Rieske KO mouse fibroblasts, CellTiter-Glo, primary screen (AID 1508586;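 active means mean z-score across replicates of 1.96 or higher in either the MELAS or the Rieske mutant cell line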;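 further: z relative to plate mean and SD of compound and empty wells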). As to conditions: low glucose.
[29] abbreviates: measured here: relative caspase fold change +Dox/-Dox.
Where [30] appears, read: measured here: total cells with miR-34 induction, stronger effect = lower value.
Setting [31] is: measured here: total cells without miR-34 induction.

Values joined by “and” are separate entries in the source; they are usually repeats but may differ in a detail not shown here. Equal values may be shown once. Results filed as inconclusive are left out. For some of these results: Measured potencies and affinities stand elsewhere. Active and inactive are the calls of the source. Unless noted, how the calls were made is not given here.

NAD(+) hydrolase SARM1 (Homo sapiens), sequence (Q6SZW1 whole entry, looked up, the tested form may be a part): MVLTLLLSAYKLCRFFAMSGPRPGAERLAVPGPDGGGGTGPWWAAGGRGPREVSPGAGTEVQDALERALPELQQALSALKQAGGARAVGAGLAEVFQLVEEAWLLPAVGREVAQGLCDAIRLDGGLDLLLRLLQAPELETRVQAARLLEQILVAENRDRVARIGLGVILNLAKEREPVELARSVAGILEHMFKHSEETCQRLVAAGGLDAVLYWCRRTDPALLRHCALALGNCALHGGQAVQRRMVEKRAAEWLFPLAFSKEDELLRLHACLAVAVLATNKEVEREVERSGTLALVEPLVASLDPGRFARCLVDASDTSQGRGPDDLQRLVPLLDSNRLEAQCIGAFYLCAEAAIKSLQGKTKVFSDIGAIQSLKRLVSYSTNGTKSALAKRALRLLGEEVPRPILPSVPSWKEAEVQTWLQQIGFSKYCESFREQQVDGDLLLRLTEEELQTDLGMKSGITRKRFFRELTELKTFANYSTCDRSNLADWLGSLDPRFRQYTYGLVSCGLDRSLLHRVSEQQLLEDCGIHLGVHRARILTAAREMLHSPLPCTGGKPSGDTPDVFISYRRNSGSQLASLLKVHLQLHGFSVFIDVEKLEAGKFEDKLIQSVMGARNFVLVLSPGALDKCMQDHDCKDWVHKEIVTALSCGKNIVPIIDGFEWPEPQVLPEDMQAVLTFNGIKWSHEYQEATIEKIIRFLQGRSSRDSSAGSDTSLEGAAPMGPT

As usually defined, the inhibition is the drop in the measured response relative to a control, in per cent. With `COc1ccc(C(=O)O[C@H]2CC[C@@]3(C)[C@@H]4CC[C@H]5[C@]6(O)C[C@H](O)[C@@]7(O)[C@@H](CN8C[C@@H](C)CC[C@H]8[C@@]7(C)O)[C@]6(O)C[C@@]53O[C@]24O)cc1OC`, the inhibition in assay [1] was 9.47% (inactive). For the same molecule, the results for the fold change in [2] (stronger effect = lower value) and in assay [2] (setting [29]) were 0.935 (inactive) and 1.54, respectively. The cell count in assay [2] (setting [30]) is 6050; in assay [2] (setting [31]) it was 6480.
As usually defined, the EC50 is the concentration giving half of the maximal effect. What is called viability is a per cent measure of how many cells are alive, often set against a control. In the case of `O=C(O)c1ccccc1-c1c2cc(Br)c(=O)cc-2oc2[c]([Hg])c(O)c(Br)cc12`, the 50% effective concentration (EC50) in [3] is 10 µM (active); in [5], 38 µM. The inhibition was 39.1% in assay [4], 61.6% (active) in assay [5] and 2.12% (inactive) in assay [1]. In addition, the aggregation (% of control) in assay [6] is 41.9% (active). The molecule further yielded a score in assay [7] of 0.07. This molecule also had a rescue above control in assay [8] of 0. Further, the cytochrome c release ratio in assay [9] is 1.39. The molecule also had an inhibition of aggregation in assay [10] of 57.7%. Besides, the glutamate uptake change in assay [11] was -7.36%. The same molecule yielded an aggregation suppression score in assay [12] of 0.0281. Further, the survival in assay [13] is 18.6 (inactive). Moreover, the parasite load remaining in [14] is 62.4% (inactive) and 40.3% (inactive). Moreover, the viability in assay [14] was 57.8% and 97.8%. Besides, the activity remaining in assay [15] was -1.02% (active). In addition, the fold change in assay [2] (stronger effect = lower value) is 0.908 (inactive); in assay [2] (setting [29]), 2.08. Further, the values for the cell count in assay [2] (setting [30]) and in assay [2] (setting [31]) were 11900 and 13100, respectively. For the same molecule, in assay [16], the remaining NAD was 56 nM (active). Besides, the luciferase signal in [17] is 52 AU (inactive).
Take `CC(=O)Oc1ccc(Cl)c2cccnc12`: the inhibition in [4] was found to be 11.4%. This molecule also came in with a score in assay [7] of 0.08. Also, the rescue above control in assay [8] is 7.46. Also, in assay [9], the cytochrome c release ratio was 1.44. Further, in assay [10], the inhibition of aggregation amounted to 87.2%. Moreover, the normalised LDH release in assay [18] is 1.08. In addition, the glutamate uptake change in assay [11] was 14.2%. Besides, in [12], the aggregation suppression score stood at 0.0401. Moreover, in assay [14], the parasite load remaining was -5% (inactive) and the viability amounted to 65.2%. The inhibition in assay [1] is -4.5% (inactive). Further, the activity remaining in [15] was 124% (inactive).
For the molecule `C[C@]12CC[C@H]3[C@@H](CCC4=CC(=O)CC[C@@]43C)[C@@H]1CC[C@@H]2O`, in [14], the parasite load remaining is 61.8% (inactive). Moreover, in assay [14], the viability came to 72.2%. Moreover, the fluorescence ratio in assay [19] is 0.93 (inactive); in assay [22], 0.96 (inactive). Also, the inhibition in [20] is 1.53% (inactive); in assay [21] it was 0.39% (inactive); in assay [1], 16.5% (inactive). In addition, the molecule was classed as inactive in [23], in assay [24], in assay [25] and in assay [26]. The remaining NAD in assay [16] is 10 nM (inactive). In addition, the luciferase signal in assay [17] was 68 AU (inactive).
As for `C[CH2][Hg][S]c1ccccc1C(=O)O`, the fluorescence slope change in assay [27] was -19.9% (inactive). Moreover, the inhibition was 67.3% in assay [4] and 17.7% (inactive) in assay [1]. In addition, the score in assay [7] is -0.03. Moreover, the rescue above control in [8] was 0. The cytochrome c release ratio in assay [9] stood at 0.71. The inhibition of aggregation in assay [10] worked out at 18.2%. The glutamate uptake change in assay [11] came out at 8.21%. In addition, the aggregation suppression score in assay [12] was -0.00186. In assay [14], the parasite load remaining is 82.3% (inactive) and 0.045% (inactive). Further, the viability in assay [14] was 62% and 0.315%. For the same molecule, in assay [15], the activity remaining was -3.51% (active). The fold change in [2] (stronger effect = lower value) was 1.62 (inactive); in assay [2] (setting [29]), 0.728. Also, the cell count in assay [2] (setting [30]) came out at 630; in assay [2] (setting [31]), 389. Further, the remaining NAD in assay [16] is 10 nM (inactive). The luciferase signal in [17] is 44 AU (inactive).
Regarding `C[C@@H]1C(=O)O[C@H]2[C@H]1CC[C@@]1(C)C=CC(=O)[C@@]3(C)O[C@@]213`, the inhibition in assay [1] was -5.96% (inactive). Moreover, the activity remaining in [15] is 112% (inactive). Further, the luciferase signal in assay [17] is 108 AU (inactive).
As to `CCC(=O)O[C@H]1CC[C@H]2[C@@H]3CCC4=CC(=O)CC[C@]4(C)[C@H]3CC[C@]12C`, the survival in assay [13] is 13.8 (inactive). For the same molecule, in assay [14], the parasite load remaining was 71.3% (inactive) and 54% (inactive). Besides, the viability in assay [14] was 94.2% and 78.8%. In addition, in assay [1], the inhibition is 16.6% (inactive). In addition, the fold change in [2] (stronger effect = lower value) was 0.875 (inactive); in assay [2] (setting [29]), 1.34. Further, the cell count worked out at 8190 in [2] (setting [30]) and 9360 in assay [2] (setting [31]). The z-score in assay [28] (MELAS cybrid survival, CellTiter-Glo 48 h, stronger effect = higher value) was -0.581 (inactive); in assay [28] (Rieske KO mouse fibroblast survival, CellTiter-Glo 72 h) it was -0.301. Also, in assay [16], the remaining NAD was 10 nM (inactive). In assay [17], the luciferase signal was 32 AU (inactive).
